# Measurements reported in PubChem BioAssay AID1910 (Broad Institute, 2009).
# Hit rate of the full screen: of about 300,000 compounds, about 950 (0.32%) were called active.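 The calls were made as follows: active = mean activation of at least 10% of the iron chelator positive control signal, with at least half of replicates also reaching 10%; inconclusive = mean and replicate majority disagree about reaching 10%; inactive = mean and most replicates under 10%.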 Only a selection was taken, and actives are over-represented in it overall.
# Test: hypoxia response element reporter activation – cell-based, U2OS HRE-luciferase, luminescence, primary screen (AID 1910)
# Conditions: hits give high values, screened at 7.5 µM (by protocol), normalized: DMSO 0%, desferrioxamine 100%
row,SMILES,activation
1,Cc1ccc(OCC(=O)NC(C)c2ccccc2)c([N+](=O)[O-])n1 (stereo not drawn),-1.24% (inactive)
2,CCCCCN(C(=O)CCC(=O)OCC(=O)NC1CCC(C)CC1)c1c(N)n(CCCC)c(=O)[nH]c1=O (stereo not drawn),0.288% (inactive)
3,CC1CN/C(=C\C(=O)c2ccc(Br)cc2)C(=O)N1 (stereo not drawn),71.1% (active)
4,CCOC(=O)c1ccc(NC(=O)c2c(NCc3ccccc3)[nH]c(=O)[nH]c2=O)cc1,0.835% (inactive)
5,Oc1c(CN2CCN(c3ccc(F)cc3)CC2)cc(Cl)c2cccnc12,57.7% (active)
6,CC(OC(=O)CCCc1c[nH]c2ccccc12)C(=O)Nc1ccc(S(N)(=O)=O)cc1 (stereo not drawn),0.134% (inactive)
7,O=C(COc1coc(CN2CCN(c3ccccc3F)CC2)cc1=O)N1CCc2ccccc21,0.2% (inactive)
8,C1CC1Cc1noc(CN2CCN(CC3CC3)CC2)n1,75.3% (active)
9,CCOc1ccccc1OCC(=O)Nc1ccccc1C(=O)NC1CC1,0.735% (inactive)
10,CCN1CCN(C(=O)N(Cc2ccc(Cl)cc2)S(=O)(=O)c2ccc(C)cc2)CC1,1.75% (inactive)
11,Cc1nnc(N/N=C/c2ccccn2)[nH]c1=O,117% (active)
12,CC(=O)NCCC(=O)Nc1cc(S(=O)(=O)N2CCOCC2)ccc1N1CCOCC1,158% (active)
13,O=C(Nc1ccc(N2CCCC2=O)cc1)c1cncc(Br)c1,1.53% (inactive)
14,N[C@@H](Cc1ccccc1)C(=O)N1CCOCC1,1.05% (inactive)
15,Cn1ccnc1-c1nnn(-c2ccc(F)cc2)n1,2.61% (inactive)
16,CCOC(=O)c1cc(C(C)C)sc1NC(=O)COC(=O)c1nccnc1N,-0.0851% (inactive)
17,O=C(Nc1ncccc1O)c1ccc(C(=O)c2ccccc2)cc1,14.2% (active)
18,CCN(CCO)C(=S)Nc1cc(C(=O)OC)ccc1C(=O)OC,-0.0671% (inactive)
19,Cc1nn(C)cc1C(=O)c1ccccc1,0.273% (inactive)
20,COc1cc([N+](=O)[O-])cc([N+](=O)[O-])c1NC(=O)N1CCOCC1,-0.133% (inactive)
21,COc1cc(OC)cc(C(=O)NNC(=O)CNC(=O)c2ccc(Br)o2)c1,0.191% (inactive)
22,COc1ccccc1NC(=O)C1CCN(C(=O)c2ccc(C(C)(C)C)cc2)CC1,24.7% (active)
23,COc1ccc(NC(=O)NCCN2CCN(c3ccc(C)cc3)CC2)c(Cl)c1,2.29% (inactive)
24,O=C(Nc1ncccc1O)c1ccc(S(=O)(=O)N2CCCCCC2)cc1,3.25% (inactive)

row,SMILES,activation
1,CCCNC(=S)N1CCCC(c2nc3ccccc3[nH]2)C1 (stereo not drawn),99.5% (active)
2,Cc1c(Cl)c([N+](=O)[O-])nn1CCCC(=O)Nc1cc(Cl)ccc1Cl,-0.466% (inactive)
3,Cc1nc(-c2ccc(F)cc2)c(CC(=O)Nc2cc(S(=O)(=O)N3CCCCC3)ccc2C)s1,-0.206% (inactive)
4,O=C(NC1CC1)C(Cc1ccccc1)NS(=O)(=O)c1ccccc1F (stereo not drawn),-30.3% (inactive)
5,COc1cc(N)c(Cl)cc1C(=O)OCC(=O)c1ccc2c(c1)NC(=O)CO2,0.0757% (inactive)
6,Cc1ccc2[nH]c3c(=O)n(CC(=O)NCCc4ccc(Cl)cc4)ncc3c2c1,0.0828% (inactive)
7,O=C(NCc1ccc2c(c1)OCO2)c1c(O)nc2sccn2c1=O,-0.288% (inactive)
8,C=CCC1(C(=O)N(C)Cc2ccccc2)CCN(C(=O)OC(C)(C)C)CC1,-0.424% (inactive)
9,CCOc1ccc(CCNC(=O)COC(=O)C2CCN(c3ccc(C(F)(F)F)cn3)CC2)cc1OCC,0.095% (inactive)
10,COc1ccccc1NC(=O)Nc1nc(CC(=O)Nc2ccccc2F)cs1,-0.165% (inactive)
11,COc1ccc(NC(=O)CCCC(=O)c2ccccc2)cc1,0.37% (inactive)
12,CN(Cc1cnccn1)C(=O)c1cc(COc2cccc(C(F)(F)F)c2)on1,-2.19% (inactive)
13,COc1cccc(/C=N/NC(=O)c2[nH]nc3c2CCc2ccccc2-3)c1O,46.5% (active)
14,CN1CCN(c2ccc(S(=O)(=O)N3CCOCC3)cc2NC(=O)CCc2ccccc2)CC1,0.124% (inactive)
15,Cc1cc(NC(=O)CSC2=NS(=O)(=O)c3cc(Cl)ccc3N2)no1,1.88% (inactive)
16,COc1cc(OC)nc(S(C)(=O)=O)n1,0.158% (inactive)
17,Oc1ccc(/C=N/Nc2nc(-c3ccccc3F)nc3ccccc23)c(O)c1,0.0261% (inactive)
18,N#CC1(NC(=O)COC(=O)Cc2n[nH]c(=O)c3ccccc23)CCCCC1,1.1% (inactive)
19,Cc1ccc(SCC(=O)Nc2nncs2)cc1,-0.275% (inactive)
20,COc1ccc(N(CC(=O)Nc2cc(OC)ccc2OC)S(=O)(=O)c2c(C)noc2C)cc1,10.1% (active)
21,COc1ccc(C(CNC(=O)c2cccc(NS(=O)(=O)c3ccc(C)c(F)c3)c2)N2CCCC2)cc1 (stereo not drawn),-0.102% (inactive)
22,Cc1ccc(C(=O)Nc2nnc(C3=COCCO3)o2)cc1C,0.0306% (inactive)
23,O=C(NCCCN1CCOCC1)c1cc(-c2ccc(Cl)cc2)on1,-0.141% (inactive)
24,Cc1cccc(NC(=S)N2CCCC(c3nc4ccccc4[nH]3)C2)c1 (stereo not drawn),0.822% (inactive)
